“And” between values parts separate entries of the source, which are not always exact repeats. Equal values may be shown once. Inconclusive results are not listed. Where a call stands in place of a potency, no number is given. More than one record can exist for a structure, and the calls need not agree. The source made the active and inactive calls. Calls come from the whole dose curve; as a rule, active = well fitted cell-killing curve with a large enough effect in the repeat runs; inconclusive = weak or mixed curves, or effect the other way; inactive = no such curve, though single readings can be large or run the other way.
Potency is the fitted concentration of half-maximal effect.

The assay is described as follows: qHTS assay for identifying genotoxic compounds that show differential cytotoxicity against isogenic chicken DT40 cell lines with known DNA damage response pathways - wild type cell line (AID 743012). Note: nearly all actives have a fitted effect of over 60% in size. As to conditions: DT40 wild type chicken cells viability, CellTiter-Glo, 40 h; series mostly up to 68.4 µM. An excerpt:
U.S. Tox21 Program National Center for Advancing Translational Sciences [NCATS] NIH Chemical Genomics Center [NCGC] U.S. Environmental Protection Agency [EPA] National Institutes of Environmental Health Sciences [NIEHS] National Toxicology Program [NTP] U.S. Food and Drug Administration [FDA] Tox21 Assay Overview: DNA repair pathways play a critical role in cellular homeostasis by repairing DNA damage induced by endogenous processes and xenobiotics. Isogenic chicken DT40 cell lines deficient in different DNA repair pathways can be used to identify genotoxic compounds and aid in characterizing the nature of the DNA damage induced. Two DNA repair-deficient cell lines with disrupted genes, Rad54/Ku70 or Rev3, were used to screen the Tox21 10K compound library. Possible genotoxicity was based on the presence of a significant increase in cytotoxicity in one or more of the DNA repair-deficient cell lines compared to that observed in the parental DNA repair-proficient cell line. CellTiter Glo viability assay (Promega, Madison, WI) was used to measure cell viability in these cells after compound treatment. This assay includes the data from the wild type cell line.
Tox21 Assay Protocol Summary: 300 DT40 wild type cells in 5 uL/well were dispensed into white, solid-bottom 1536-well plates using a Multidrop Combi (ThermoFisher Scientific, Waltham, MA) dispenser. After the assay plates were incubated at 37 C/5% CO2 for approximately 0.5 hour, 23 nL of compounds dissolved in DMSO, positive controls or DMSO only was transferred into the assay plate by a pintool work station (Kalypsys, San Diego, CA). The assay plates were incubated at 37 C/5% CO2 for 40 hours. After 5 uL per well of CellTiter-Glo reagent was added into each well of the assay plates, the plates were incubated for 30 min at room temperature and the luminescence intensity of the plates was measured using a ViewLux (PerkinElmer, Shelton, CT) plate reader.
Take `COc1ccccc1N`: the Potency result is “inactive”. In the case of `CCCCn1cc[n+](C)c1C` it was “inactive”.

As to `C[C@]12CCC(=O)C=C1CC[C@@H]1[C@@H]2CC[C@]2(C)C(=O)CC[C@@H]12`, the Potency is 23.7 µM (active) and 27.3 µM (active). Turning to `O=P1(N(CCCl)CCCl)NCCCO1` (stereo not given), the Potency entry is “inactive”. As to `O=C(O)c1nc(Cl)ccc1Cl`, the Potency result was “inactive”. Then `CCC[N+]1(C)CCCCC1`, with “inactive”.

As for `CCCCCCCCCCCCCC[P+](CCCCCC)(CCCCCC)CCCCCC`, the Potency is 13.7 µM (active) and 6.91 µM (active). In the case of `COP(=O)(OC)OC=C(Cl)Cl`, the Potency is 9.44 µM (active) and inactive. In the case of `O=C(O)CC(O)(CC(=O)O)C(=O)O` it was “inactive”; in that of `O=c1nc(O)n(Cl)c(=O)n1Cl`, “inactive”; in that of `O=C(O)C(Cl)(Cl)Cl`, “inactive”. As to `COCC(=O)N(c1c(C)cccc1C)C(C)C(=O)OC` (stereo not given), the Potency entry is “inactive and 61 µM (active)”. For `CCCC[n+]1ccccc1`, the Potency entry is “inactive”. On to `Cc1cc(Cl)ccc1OCC(=O)O`, for which the Potency entry was “inactive”. For `C1CCC(NC2CCCCC2)CC1`, the Potency result was “inactive”.

As for `O=C(O)COc1ccc(Cl)cc1Cl`, the Potency result is “inactive”. For `Nc1ccc(Cl)cc1`, the Potency entry is “inactive”. Turning to `CC[n+]1ccccc1`, the Potency entry was “inactive and 241 nM (active)”. Take `C=CCOC(Cn1ccnc1)c1ccc(Cl)cc1Cl` (stereo not given): the Potency was 11.9 µM (active) and 48.7 µM (active) and 13.7 µM (active). In the case of `Cc1cc(-c2ccc(N)c(C)c2)ccc1N` it was “inactive”; in that of `CCCC[N+]1(C)CCCC1`, “inactive”; in that of `CCCC[n+]1cccc(C)c1`, “inactive”.

As for `CCC(=O)C(CC(C)N(C)C)(c1ccccc1)c1ccccc1` (stereo not given), the Potency is 24.4 µM (active) and 41.5 µM (active). Then `O=C(O)C(Cl)Cl`, with “inactive”; and `COc1ccc(N)cc1`, with “inactive”; and `O=C(O)CCl`, with “inactive”. For `CC(Cl)(Cl)C(=O)O`, the Potency entry was “inactive”. As for `CCC[N+]1(C)CCCC1`, the Potency result is “inactive”. Then `CCNc1nc(Cl)nc(NCC)n1`, with “inactive”; and `CC(=O)[O][Hg][c]1ccccc1`, with 211 nM (active) and 271 nM (active) and 109 nM (active).

On to `CCCCCCCCCCCCOS(=O)(=O)O`, for which the Potency result was “inactive”. Consider `Nc1ccc(-c2ccc(N)c(Cl)c2)cc1Cl`, for which the Potency is 54.5 µM (active). As to `OCCOc1ccccc1`, the Potency result is “inactive”.

As for `CCOP(=S)(OCC)Oc1ccc2c(C)c(Cl)c(=O)oc2c1`, the Potency result was “inactive and 17.2 µM (active)”.

`CC(=O)O`: the Potency result was “inactive”. Regarding `CCCC[n+]1ccc(C)cc1`, the Potency result was “inactive and 54.2 µM (active)”. As for `O=[N+]([O-])O`, the Potency entry is “inactive and 42.1 µM (active)”.

In the case of `Oc1ccccc1-c1ccccc1`, the Potency result was “inactive”. Consider `C[N+](C)(C)Cc1ccccc1`, for which the Potency result is “inactive”. With `CC[N+](CC)(CC)CC`, the Potency result is “inactive”.

Values taken from PubChem BioAssay (Tox21).
